The sample as a whole holds a higher share of hits than the screen did.
JMJD2E inh: inhibitors of human JMJD2E histone demethylase | B2RXH2 | JMJD2E catalytic domain, FDH-coupled NADH fluorescence (FDH is formaldehyde dehydrogenase) | Potency, µM (doses to about 57.1 µM), without a hit: at the highest dose activity change, negative = inhibition, actives largely listed as inhibitors | 230,000 compounds, 1.6% hits | AID 2147; active means well fitted inhibition curve with a large enough effect, not every such curve was filed as active; inconclusive means small, poorly fitted or top-dose-only effect, or another doubt; inactive means no such curve, though single readings can be large or run the other way;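 further: 0% = wells with enzyme and -100% = buffer wells without enzyme; nearly all actives have a fitted effect of over 50% in size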
APE1 inh: APE1 (human) endonuclease inhibition | AID 2517 | 350,000 compounds, 0.35% hits | Potency, µM (series often up to 65.8 µM), inactives show at the top dose activity change, negative = inhibition, most hits filed as inhibitors | P27695 | recombinant APE1, TAMRA/BHQ-2 abasic DNA cleavage fluorescence;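 further: plate controls were vehicle for no effect and reference inhibitor for full effect; nearly all actives have a fitted effect of over 55% in size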
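Measures dequenching upon AP-site incision of a 5'-TAMRA/3'-BHQ-2 THF-containing duplex, 50 nM; human APE1 0.75 nM after 15 min room-temperature exposure to compound; kinetic three-point read at one-minute spacing.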
L3MBTL1 inh: inhibitors of human L3MBTL1; 230,000 compounds, 0.66% hits; AlphaScreen L3MBTL1–H3K9me1 peptide binding; Potency, µM (titrated, usually from 57.1 µM), for the others: top-dose activity, negative = inhibition, hits mostly inhibitors; further: nearly all actives have a fitted effect of over 60% in size
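L3MBTL1 50 nM + b-AHA-H3(1-15)K9me1 75 nM, 30 min RT; compound added, 30 min RT; streptavidin donor/Ni-chelate acceptor beads 10 ug/mL each final, 30 min RT dark; AlphaScreen read.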
RECQ1 inh: inhibitors of human RECQ1 DNA helicase | P46063 | RECQ1 DNA unwinding, red fluorescence kinetic read | Potency, µM (doses to about 57.3 µM), inactives show at the top dose activity, negative = inhibition, hits mostly inhibitors | 240,000 compounds, 0.54% hits;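 further: plate controls were vehicle for no effect and no enzyme for full effect; nearly all actives have a fitted effect of over 30% in size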
Target sequence (P46063 whole entry, looked up): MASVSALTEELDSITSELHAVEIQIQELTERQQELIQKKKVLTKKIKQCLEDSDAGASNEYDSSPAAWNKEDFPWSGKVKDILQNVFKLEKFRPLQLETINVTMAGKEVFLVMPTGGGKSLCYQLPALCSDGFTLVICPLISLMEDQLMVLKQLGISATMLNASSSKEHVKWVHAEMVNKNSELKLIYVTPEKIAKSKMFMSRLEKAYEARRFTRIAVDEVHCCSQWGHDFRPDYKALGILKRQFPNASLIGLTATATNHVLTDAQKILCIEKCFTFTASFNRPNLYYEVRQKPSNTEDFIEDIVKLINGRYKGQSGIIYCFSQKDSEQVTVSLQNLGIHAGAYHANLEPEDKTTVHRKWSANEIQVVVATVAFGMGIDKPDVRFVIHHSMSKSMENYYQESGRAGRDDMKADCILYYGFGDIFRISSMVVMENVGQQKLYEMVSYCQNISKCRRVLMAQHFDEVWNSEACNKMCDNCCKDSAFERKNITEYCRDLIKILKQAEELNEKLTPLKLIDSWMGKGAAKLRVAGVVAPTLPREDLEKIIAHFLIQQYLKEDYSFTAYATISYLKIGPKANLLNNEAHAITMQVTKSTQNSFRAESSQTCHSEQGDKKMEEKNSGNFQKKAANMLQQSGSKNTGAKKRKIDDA
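50 nM RECQ1T1 preincubated 15 min with compound in Tris pH 8.0 buffer with MgCl2, DTT, Tween-20 and 2.5 ug/ml poly(dI-dC); started with 200 nM TAMRA/BHQ-2 forked duplex and 2 mM ATP. Unwinding read as fluorescence (525/598 nm), two reads 2 h apart.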
BLM inh: Bloom syndrome helicase (human) inhibition. P54132. recombinant BLM DNA unwinding, fluorescence dequenching. Potency, µM (top dose mostly 56.1 µM), without a hit: at the top dose activity change, negative = inhibition, usual class: inhibitors. 350,000 compounds, 0.2% hits. AID 2528;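 further: plate controls were vehicle for no effect and no enzyme for full effect; nearly all actives have a fitted effect of over 35% in size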
The depositor's hits bear a star; i = inactive; ? = inconclusive; . = no result shown; ! = repeats disagree; [ ] = dose if it differs, or a comment. Unless noted, the call rests on the fitted dose curve; in most records, active means well fitted curve in the direction sought with a large enough effect; inconclusive means small, poorly fitted or top-dose-only effect, or another doubt; inactive means no such curve, though single readings can be large; an effect the other way counts as inactive or inconclusive. Unless noted, on the % scale 0 is the no-effect control and ±100 the full control effect; potency means the concentration at half of the fitted maximal effect.

SMILES	JMJD2E inh	APE1 inh	L3MBTL1 inh	RECQ1 inh	BLM inh
COc1ccc(/C=N/N=C2/CC(C)(C)Cc3n[nH]c(=O)cc32)cc1	32µM*	?	-10%	-3%	-3%
Cc1cccc(OCC(=O)NCc2n[nH]c(=O)c3ccccc23)c1	.	-1%	7%	.	.
COCc1cc(=O)n2[nH]c(N)nc2n1	-10%	1%	.	-2%	-5%
O=C(NN1C(=O)CSC1=S)C(=O)NN1C(=O)CSC1=S	8.9µM*	2.2µM*	0.79µM*	10µM*	87%
O=C(CC1Sc2ncnn2C1=O)Nc1ccc(Br)cc1 (centres undefined)	2.2µM*	-10%	3%	i	0%
CC(=O)Nc1ccc(NC(=O)c2ccco2)cc1	-4%	-1%	.	i	2%
COC(=O)c1ccc(C(=O)OC)c(NC(=O)CSc2n[nH]c(N)n2)c1	.	-4%	5%	.	.
Cc1nc(SCC(=O)c2ccccc2)c(C#N)c(-c2ccco2)c1C(=O)NCc1ccco1	-4%	-6%	?	i	25µM*
O=C(N/N=C/c1cn(Cc2cccc(F)c2)c2ccccc12)c1cc(O)cc(O)c1	.	1.5µM*	.	.	-1%
Nc1nnc(CC(=O)N2CCCCC2)s1	2%	-2%	.	i	3%
O=C(O)CCC(NC(=S)Nc1ccccc1)C(=O)O (centres undefined)	5%	-10%	-4%	-2%	-5%
C[C@@H](C(=O)Nc1ccc2ccccc2c1)[C@@H]1C[C@@]1(C)[C@@H](NS(=O)(=O)c1ccc2ccccc2c1)c1ccccc1	14µM*	?	.	-4%	-9%
O=C(Cc1ccc2c(c1)OCCO2)c1c(O)cc(O)cc1O	-7%	-6%	-7%	i	-7%
c1cc2[nH]snc2c2nc(C3CC3)nc12	20µM*	2%	0%	17%	-1%
NC[C@@H]1O[C@H](C23CC4CC(CC(C4)C2)C3)Cc2c1ccc(O)c2O	22µM*	-6%	.	9%	2%
CCOc1ccc(C2Nc3ccc4ccccc4c3-c3c2c(=O)oc2ccccc32)cc1 (centres undefined)	?	2%	.	-17%	-6%
COc1ccc(NC2=C(NC(C)=O)C(=O)c3ccccc3C2=O)cc1	.	38%	.	.	-11%
CN(C)c1ccc(C=Nc2ccc(N(C)C)cc2)cc1	20µM*	-4%	?	-7%	-12%
O=[N+]([O-])c1cccc(-c2nnc3ccc4ccccc4n23)c1	-30%	13µM*	-17%	?	5%
COC1=C(Nc2ccc(OC)cc2)C(=O)c2ccccc2C1=O	4µM*	4%	28µM*	i	-11%
Cn1c(/N=C/c2c(O)ccc3ccccc23)nc2ccccc21	-1%	-1%	35µM*	-11%	1%
CN1/C(=C/c2cc[n+](C)c3ccccc23)C=Cc2ccccc21	11µM*	-3%	.	?	?
CCc1nnc(NC(=O)CN2C(=O)/C(=C/c3ccc(OC)c(OC)c3)SC2=S)s1	6%	0%	6%	-1%	-2%
Oc1ccc(/C=N/Nc2nc(N3CCCC3)nc(N3CCCC3)n2)cc1O	18µM*	-1%	-9%	i	-5%
CC1=NN(c2ccccc2)C(=O)/C1=C\c1ccc(Oc2ccc([N+](=O)[O-])cc2[N+](=O)[O-])cc1	6.3µM*	-6%	?	-10%	-22%
SMILES	JMJD2E inh	APE1 inh	L3MBTL1 inh	RECQ1 inh	BLM inh
O=S(=O)(O)c1cccc(N=Nc2c(O)ccc3ccccc23)c1	-9%	?	.	-14%	-8%
O=C(Oc1ccc2c(=O)c(Oc3ccc4ccccc4c3)coc2c1)c1cncc(Br)c1	11µM*	-5%	2%	i	-4%
O=C(CCC(=O)Nc1ccc(F)cc1)N/N=C/c1ccc(O)cc1O	25µM*	4%	.	-3%	-12%
CCc1nnc(NC(=O)c2cc(-c3ccccn3)nc3ccccc23)s1	-8%	15%	-18%	-11%	0%
O=c1oc2ccccc2c(O)c1Cc1cc(Cl)c2cccnc2c1O	5µM*	10%	56%	-10%	-10%
CC(=O)N1N=C(c2cccc([N+](=O)[O-])c2)OC1c1ccc(Br)cc1 (centres undefined)	-2%	0%	?	-7%	-7%
O=C(N/N=C/c1cc2c3c(c1O)CCCN3CCC2)c1ccccc1O	32µM*	-4%	?	-9%	-22%
Cc1ccccc1NC(=O)c1c(NC(=O)c2ccncc2)sc2c1CCC(C(C)(C)C)C2 (centres undefined)	.	.	.	.	-14%
Cc1ccccc1NC(=S)c1nc2ccccc2[nH]1	19µM*	-3%	?	-6%	-4%
CCOc1ccc(N2C(=O)CC(NC3CCCCNC3=O)C2=O)cc1 (centres undefined)	8%	1%	9%	-2%	2%
Cc1cc(/C=C(\C#N)C(=O)Nc2ccccc2)c(C)n1-c1ccc2c(c1)OCO2	25µM*	-4%	-6%	-13%	-7%
Cc1ccc(C)c(N2CCN(C(=O)Cc3ccc(-n4c(=O)[nH]c5ccsc5c4=O)cc3)CC2)c1	1%	9%	-10%	2%	-6%
N#Cc1c(=O)c2nc(NCc3ccccc3)ncc2n2ccccc12	?	0%	.	i	-4%
O=C(CNc1cccc2ccccc12)N/N=C/c1cccc(Oc2ccccc2)c1	28µM*	11%	-8%	-17%	-13%
CC(C)CC(=O)N/N=C/c1c(N)n(C)c(=O)n(C)c1=O	-3%	10%	7%	-10%	3%
O=C(/C=C/c1ccco1)NC(=S)Nc1ccc(N2CCCC2)cc1	11µM*	-9%	?	i	-4%
O=C(c1cc2c(s1)CCCC2)N1CCN(Cc2ccc3c(c2)OCO3)CC1	-9%	6%	-3%	-6%	-6%
O=[N+]([O-])c1cc(CN2CCOCC2)c2cccnc2c1O	4%	5%	1.3µM*	-8%	0%
O=C(OCC(=O)N1CCN(C(=O)c2ccco2)CC1)c1ccc(Cl)cc1	.	12%	-3%	.	.
CN(C)c1ccc(CC2C(=O)Nc3ccccc32)cc1 (centres undefined)	3.2µM*	1%	?	-7%	-4%
COc1ccc(C(NC(C)=O)c2cc(Cl)c3cccnc3c2O)cc1 (centres undefined)	.	13%	0%[2.29 µM]	.	-3%
O=C(NC(=S)Nc1ccccc1N1CCCC1)c1ccc([N+](=O)[O-])cc1	-2%	3%	7.1µM*	-2%	-14%
CCC1CCCCN1C(=O)Cn1c(C(=O)OC)cc2sc(Cl)cc21 (centres undefined)	-1%	1%	12%	-16%	2%
O=C(O)CCCCCN1C(=O)/C(=C/c2ccncc2)SC1=S	22µM*	2%	5%	0%	-2%
Cc1cccc(NC2=C(NCCO)C(=O)c3ccccc3C2=O)c1	?	-11%	?	i	-7%
CC1(C)CN(c2cccc(C#N)c2)C1=O	-7%	2%	-18%	-2%	2%
CCn1c(SCC(=O)N/N=C/C=C\c2ccco2)nc2ccccc21	?	?	32µM*	?	?
